Each structure is given as a SMILES string. Hit rate of the full screen: of about 87,000 compounds, about 540 (0.62%) were called active. How the calls were made is not given here. Many of the other results were omitted from the sample, so actives are more common in it than they were. Measured potencies and affinities stand elsewhere.

The assay in a line: MT1-MMP gene expression reporter suppression – cell-based, luciferase reporter, luminescence (AID 618).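 Further: actives suppress MT1-MMP promoter-driven transcription so potencies describe inhibitors.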 The note with it: MT1-MMP promoter luciferase reporter cells. Background: A reporter such as luciferase makes a cellular process visible.
`COC(=O)CSc1nnc2n1C(C)(C)Cc1ccccc1-2`: the call was inactive.

Turning to `O=C(Nc1ccc(O)cc1)C1CCCO1` (centres undefined), the compound was called inactive.

Regarding `CC1(CCc2ccccc2)NC(=O)N(Cc2nnc(-c3ccccc3Br)o2)C1=O` (centres undefined), the outcome was inactive.

Take `Cc1csc(NC(=O)CSc2nnc(-c3ccoc3C)o2)n1`: the call was inactive.

As for `Cn1c(SCc2cnc(-c3ccccc3)s2)nnc1C1COc2ccccc2O1` (centres undefined), the compound was classed as inactive.

Consider `CCOC(=O)c1[nH]c(C)c(C(=O)NCCCOC(C)C)c1C`, for which the compound was called inactive.

With `CN1/C(=C\C(=O)COC(=O)CN2C(=O)C3CC=CCC3C2=O)C(C)(C)c2ccccc21` (centres undefined), the result was inactive.

Consider `Cc1cnc(NC(=O)COc2ccccc2)s1`, for which the compound was called inactive.

Turning to `CC(C)c1nc(=S)c2ccccc2[nH]1`, the compound was called inactive.

As for `COc1ccc(NS(=O)(=O)c2cc(C(=O)O)ccc2C)cc1`, the call was inactive.

In the case of `OCCN1CCN(CCCN2c3ccccc3Sc3ccc(C(F)(F)F)cc32)CC1`, the result was active.

Turning to `Cc1ccc(-n2c(C)cc(/C=c3/sc4nc5ccccc5n4c3=O)c2C)cc1`, the result was inactive.

Regarding `CCCCn1nnc(NC(=O)c2ccc(-c3ccccc3)cc2)n1`, the result was inactive.

Turning to `COc1oc(-c2ccc(Cl)cc2)nc1C(F)(F)F`, the outcome was inactive.

With `Cc1ccc(NC(=O)c2ccccc2)cc1`, the result was inactive.

As for `Cc1ccc2ccc(C3C(=O)c4ccccc4C3=O)nc2c1`, the compound was called inactive.

In the case of `Cc1ccc(C)c(-c2nc3cc(N)ccc3o2)c1`, the compound was classed as inactive.

`Cc1onc(-c2ccccc2)c1C(=O)Nc1cc(C(F)(F)F)ccc1N1CCOCC1`: the compound was classed as active.

Regarding `Cc1cc(Cl)cc(C)c1OCCCCN1CCOCC1`, the result was inactive.

Regarding `Cc1ccc(O)c(N=CC2=C(O)c3ccccc3C2=O)c1`, the result was inactive.

For the compound `COc1ccc(N/C=C(\C#N)c2ccc(OCCCF)cc2)cc1`, the compound was classed as inactive.

Regarding `Cc1ccc(C(=O)Nc2ccc(CC(=O)O)cc2)o1`, the call was inactive.

For `CCOC(=O)C1=NN(c2ccc(OC)cc2)C(c2ccccc2)CC1=O` (centres undefined), the call was inactive.

As for `C=CS(=O)(=O)c1ccc(Oc2ccc(S(=O)(=O)C=C)cc2)cc1`, the compound was classed as active.

As to `COc1ccc(CN2CC(C(=O)NCc3ccc4c(c3)OCO4)CC2=O)cc1` (centres undefined), the compound was classed as inactive.

Take `Cc1ccc(C(=O)N/N=C/c2sc(=O)n(Cc3cccc(C(=O)O)c3)c2Cl)cc1`: the outcome was inactive.

For `CCN(CC)CC(=O)c1c[nH]c2ccccc12`, the result was inactive.

In the case of `O=C(CSc1nnc(-c2ccccc2)n1Cc1ccco1)Nc1ccc(S(=O)(=O)N2CCCC2)cc1`, the call was inactive.

For the compound `Cc1ccc(-c2nc3cc(NC(=O)C(C)C)ccc3o2)cc1C`, the compound was called inactive.

With `CCOc1ccc(NC(=O)c2cnccn2)cc1`, the outcome was inactive.

`CN(C)CC(=O)c1c[nH]c2ccccc12`: the result was inactive.

For the compound `Cc1c(C(=O)OCC2CCCO2)[nH]c2c1C(=O)CC(c1ccc(N(C)C)cc1)C2` (centres undefined), the compound was called inactive.

Consider `Cc1onc(-c2c(F)cccc2Cl)c1C(=O)OCn1nnc2ccccc2c1=O`, for which the call was inactive.

On to `COc1ccc(OC)c2sc(NC(=O)c3ccc(Br)s3)nc12`, for which the outcome was inactive.

For the compound `Fc1cccc(-c2cc3nc4c(c(N5CCN(c6cnccn6)CC5)n3n2)CCCC4)c1`, the compound was classed as inactive.

For the compound `N#Cc1c(/N=C/c2cccs2)sc2c1CCCCC2`, the call was active.

`COc1ccc(S(=O)(=O)n2nc(OC(=O)C3CCCCC3)cc2N)cc1`: the call was inactive.

On to `COc1ccc(CS(=O)(=O)/C(Cl)=C(/Cl)C(=O)Nc2ccc(OC)nc2)cc1`, for which the outcome was active.

Consider `CCOC(=O)c1sc2nc3c(cc2c1N)COC(C)(CC)C3` (centres undefined), for which the compound was called inactive.

For the compound `C=CCc1c(C)nc(SC)nc1Nc1ccc(C(C)=O)cc1`, the result was inactive.

Regarding `CC1=CC(C)(C)N(S(=O)(=O)c2ccc(C)cc2)c2ccc(C)cc21`, the call was active.

Regarding `CNC(=O)CCc1nc(-c2ccc(C(C)(C)C)cc2)no1`, the compound was classed as inactive.

Take `Cc1ccc(C)c(N2CCN(C(=O)c3ccc(CS(=O)(=O)c4ccccc4C)o3)CC2)c1`: the result was inactive.

As for `COc1ccc(-c2nsc3c(N4CCN(S(=O)(=O)c5ccccc5)CC4)ncnc23)cc1`, the result was inactive.

Consider `CCOC(=O)c1nn(-c2ccc3c(c2)OCO3)cc1O`, for which the call was inactive.

In the case of `C=CCn1c(SCc2cc(=O)n3ccsc3n2)nc2scc(C3CC3)c2c1=O`, the result was inactive.

As for `O=C(NC1CC1)c1ccc(-c2nc3ccccc3s2)s1`, the outcome was active.

As to `O=C(O)c1cccc(NC(=O)c2cccc(S(=O)(=O)N3CCCCC3)c2)c1`, the call was inactive.

`O=C(NCc1cccnc1)C1CCN(S(=O)(=O)N2CCC3(CC2)OCCO3)CC1`: the compound was called inactive.

Consider `O=C(NNC(=O)c1ccccc1Br)c1ccc(SCC2CCCO2)c([N+](=O)[O-])c1` (centres undefined), for which the compound was called inactive.

As for `Cc1ccc(-c2noc(-c3ccccc3Br)n2)cc1`, the call was inactive.

`O=C(CC(Nc1ccc(Cl)cc1)C(=O)O)c1ccccc1` (centres undefined): the outcome was inactive.

As to `Cc1cc(NCCCn2ccnc2)n2nc(C)c(-c3ccc(Cl)cc3)c2n1`, the compound was called inactive.

In the case of `Cc1noc(C)c1CSc1nnc2n(-c3ccccc3)c(=O)c3ccccc3n12`, the call was inactive.

As to `c1ccc(CCNc2nc3ccccc3s2)cc1`, the compound was classed as inactive.

As for `COc1ccc(NC(=O)c2cc(OC)c(OC)c(OC)c2)cn1`, the outcome was inactive.

Regarding `COc1ccc(CCn2c(-n3nc(C)cc3C)nc3c2c(=O)[nH]c(=O)n3C)cc1`, the result was active.

On to `CCCN(CCC)S(=O)(=O)c1ccc(NS(=O)(=O)c2ccc(F)cc2)cc1`, for which the compound was classed as inactive.

Take `Cc1cc(C(=O)NCCN2CCN(c3cccc(Cl)c3)CC2)n(-c2ccccc2)n1`: the compound was called active.

Consider `Cc1c(NC(=O)c2ccc(=O)oc2)c(=O)n(-c2ccccc2)n1C`, for which the compound was called inactive.

For `COc1cc(-c2nc(-c3ccccn3)no2)cc(OC)c1OC`, the compound was called inactive.

Turning to `CC(C)Cn1c(N)c(C(=O)COC(=O)c2cc(C(F)(F)F)nc3ccccc23)c(=O)n(C)c1=O`, the outcome was inactive.

For the compound `NC(=O)c1c(NC(=O)c2ccco2)sc2c1CCC2`, the call was inactive.

On to `CC(=O)Nc1ccc(C(=O)CSc2nnnn2C(C)C)cc1`, for which the compound was classed as inactive.

In the case of `COc1ccc(C(=O)NCCCN2CCCC2=O)cc1`, the call was inactive.

For `c1ccc(-c2cn3c(n2)CCC3)cc1`, the compound was called inactive.

As for `CC(C)(C)C(=O)Nc1ccc(-c2cn3ccsc3n2)cc1`, the call was active.

For `CCCOCCOC(=O)c1[nH]c2c(c1C)C(=O)CC(c1cc(OC)ccc1OC)C2` (centres undefined), the outcome was inactive.

With `CCC(=O)N1CCNC(=O)C1CC(=O)Nc1ccc(C)c(Cl)c1` (centres undefined), the call was inactive.

For the compound `c1ccc(-c2nnc(-c3ccccc3)o2)cc1`, the compound was classed as inactive.

As for `CCSC1=C(C#N)C(c2ccccc2C)CC(=O)N1` (centres undefined), the outcome was inactive.

On to `Cc1cc2nnc(SCC(=O)N3C(C)CCCC3C)n2c(N)n1` (centres undefined), for which the call was inactive.

Turning to `COc1ccc(C)c(S(=O)(=O)Nc2ccc(OCC(=O)O)cc2)c1`, the compound was called inactive.

`Cc1cc(NC(=O)COC(=O)c2n[nH]c3ccccc23)no1`: the compound was called inactive.

The record behind these values is PubChem BioAssay AID618 (Sanford-Burnham Center for Chemical Genomics, 2007).
